Screening data as filed in PubChem BioAssay.
N-glyco inh – blocks N-linked glycosylation in D54 reporter cells | D54 ERlucT glycosylation luciferase reporter, 24 h; percent of 100 nM tunicamycin response | reporter increase, % at 12.5 µM | 360,000 tested, 0.23% active;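 active means mean luciferase reporter signal, scaled so untreated is 0 and the glycosylation-blocking control 100, at or above a set limit in every replicate; inconclusive means mean reaches the limit but not every replicate does; inactive means mean below the limit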;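 further: luciferase carries N-glycosylation sites so blocking glycosylation raises the light; 0% = median of neutral control wells and 100% = median of 100 nM tunicamycin wells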
MITF act – MITF TRPM1 promoter activation in melanoma cells. SK-MEL-5 TRPM1-promoter luciferase, 24 h; % of positive control, neutral wells = 0. activation, % at 12.5 µM. 300,000 tested, 0.75% active;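 active means mean activation of at least 80% with every replicate also reaching 80%; inconclusive means mean reaches 80% but some replicate falls short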;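 further: 0% = neutral control wells and 100% = parthenolide positive control wells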
Vif imaging – HIV Vif inhibition; HEK293T cells, Vif self-association by quenched fluorescence, imaging, 24 h; inhibition, % at 7.49 µM; 340,000 tested, 0.35% active; AID 602346; in the data active means inhibition above about 50%, passing the limit was not always enough; inconclusive means no clear call, values can overlap the other calls; inactive means below about 31%
esBAF inh – inhibitors of esBAF chromatin remodeling in mouse ES cells; Bmi1-luciferase knock-in reporter, 24 h; 100% = twice the neutral-well signal; reporter increase, % at 12.5 µM; 350,000 tested, 2% active; in the data active means activation above about 40%; inconclusive means no clear call, values can overlap the other calls;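 further: 0% = median of the plate's neutral control wells and 100% = double that signal; a rise in the Bmi1 reporter signal indicates esBAF inhibition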
PfHsp90 set2 – growth inhibition of yeast expressing Plasmodium Hsp90; inhibition, % at 9.4 µM; 310,000 tested, 0.32% active; S. cerevisiae expressing PfHsp90, BacTiter-Glo ATP, 48 h; yeast lacking PDR1 and PDR3 efflux regulators; AID 504621;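 active means every replicate shows inhibition above about 80%, whatever the replicate mean, limit read from the data; inconclusive means mean inhibition reaches the set limit but some replicate falls short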;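 further: 0% = DMSO neutral controls and 100% = 20 µM radicicol positive controls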
Wnt bcat act – Wnt/beta-catenin pathway activation. 300,000 tested, 1.2% active. Wnt/beta-catenin reporter cell assay, activator, plate reader. activation, % at 9.35 µM; in the data active means activation above about 30%, passing the limit was not always enough; inconclusive means no clear call, values can overlap the other calls;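 further: 0% = neutral control wells and 100% = positive control wells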
* = called active by the depositor. Compounds with a hit are over-represented: about 3% of the library has one in this group of screens.

For O=C(CN1C(=O)NC2(CCCCCC2)C1=O)c1ccccc1 the results were N-glyco inh -3, MITF act -4, Vif imaging 3, esBAF inh -12, PfHsp90 set2 -17 and Wnt bcat act 4.
`CCn1cc(C(=O)N(C)c2ccc(OC)cc2)c2cc(OC)c(OC)cc2c1=O` gave N-glyco inh 1, MITF act 0, Vif imaging 4, esBAF inh 5, PfHsp90 set2 14 and Wnt bcat act -3.
For O=C(CNC(=O)OCc1ccccc1)Nc1ccc(F)cc1 the results were N-glyco inh -1, MITF act -5, Vif imaging -10, esBAF inh -1, PfHsp90 set2 17 and Wnt bcat act 1.
COc1ccc2c(CN3CCCCCCC3)cc(=O)oc2c1 was read as N-glyco inh -2, esBAF inh 48* and Wnt bcat act 1.
CCSc1nnc(NC(=O)c2cccc(OCc3c(C)noc3C)c2)s1 was read as N-glyco inh 4, Vif imaging -38 and esBAF inh 4.
`CO[C@H]1CN(C)C(=O)c2cc(NC(=O)NC3CCCCC3)ccc2OC[C@H](C)NC[C@H]1C` gave esBAF inh -2.
For Cc1cc(NC(=O)c2cccc(Cl)c2)n[nH]1 the results were N-glyco inh 0, MITF act 66, Vif imaging -15, esBAF inh 47*, PfHsp90 set2 2 and Wnt bcat act 29.
CN(C)c1ccc(CNC(=O)C2(C)Cc3c(-c4cccc(C(F)(F)F)c4)ccnc3O2)cc1 (stereo not drawn) was read as N-glyco inh 8, Vif imaging -3, esBAF inh 6 and Wnt bcat act -1.
`Cc1ccc(C(=O)Nc2cccc(-c3ccc(N4CCOCC4)nn3)c2)cc1` gave N-glyco inh -5, MITF act 75, Vif imaging 11, esBAF inh 52* and Wnt bcat act 36*.
`O=C(/C=C/c1cccs1)c1ccc([N+](=O)[O-])cc1` gave N-glyco inh 2, MITF act 22, Vif imaging -5, esBAF inh 0, PfHsp90 set2 9 and Wnt bcat act -8.
For COc1ccc(C(=O)Nn2c(SCC(=O)NCc3ccco3)nc3ccccc3c2=O)cc1 the results were N-glyco inh -18, MITF act -3, Vif imaging 1 and PfHsp90 set2 10.
For COc1ccc(N=Cc2c(O)c3ccccc3n2C(C)=O)cc1 the results were N-glyco inh -1, MITF act 28, Vif imaging 9, esBAF inh 27, PfHsp90 set2 -22 and Wnt bcat act 30*.
`Cc1cc(F)ccc1NC(=O)CCc1c(C)nn(-c2ccc(N3CCCCC3)nn2)c1C` gave N-glyco inh -1, MITF act -7, Vif imaging -1, esBAF inh -40, PfHsp90 set2 -13 and Wnt bcat act -2.
`O=C(NCc1ccccc1)C1=C[C@@H](c2ccc3c(c2)OCO3)C[C@@H](OCCCCO)O1` gave N-glyco inh -2, MITF act -5, Vif imaging 9, esBAF inh 3, PfHsp90 set2 -14 and Wnt bcat act -2.
For C/C(=N\O)c1ccc(N2C(=O)C3CC=C(Cl)CC3C2=O)cc1 (stereo not drawn) the results were N-glyco inh -7, MITF act inconclusive, Vif imaging 13, esBAF inh 73* and Wnt bcat act 59*.
For CN1/C(=C\C=C2/C(=O)Oc3ccccc3C2=O)C(C)(C)c2ccccc21 the results were Wnt bcat act 52*.
N/C(=N\OC(=O)c1ccc(Cl)cc1[N+](=O)[O-])c1ccccn1 was read as N-glyco inh -5, MITF act 49, Vif imaging 4, esBAF inh 10, PfHsp90 set2 1 and Wnt bcat act 21.
`COc1ccccc1C1=NN(C(=S)Nc2ccccc2)C(c2ccco2)C1` (stereo not drawn) gave N-glyco inh 5, MITF act 32, Vif imaging 1, esBAF inh 56* and PfHsp90 set2 5.
Screening O=C(Nc1nc2ccccc2s1)C1CCN(C(=O)c2ccco2)CC1 returned N-glyco inh 0, Vif imaging 2, esBAF inh 21, PfHsp90 set2 20 and Wnt bcat act 1.
`Cc1cc(NC(=O)CSc2nc3sc(C)c(C)c3c(=O)n2C2CCCC2)no1` gave N-glyco inh 27*, MITF act 1, Vif imaging -4, esBAF inh 2, PfHsp90 set2 6 and Wnt bcat act 0.
CCc1ccc(S(=O)(=O)N(C(=O)c2ccncc2)c2ccc(OC(=O)c3ccncc3)cc2)cc1 was read as N-glyco inh -2, MITF act 8, Vif imaging 3, PfHsp90 set2 101* and Wnt bcat act -2.
Screening CCOC(=O)c1sc(=NC(=O)c2cccs2)n(C)c1C returned N-glyco inh -13, MITF act 43, Vif imaging 7, esBAF inh 25 and Wnt bcat act 39*.
For CCCc1[nH]n(-c2ccc(F)cc2)c(=O)c1C=Nc1cccc(F)c1 the results were N-glyco inh 13, MITF act -17, Vif imaging 7 and PfHsp90 set2 -1.
For N=C1/C(=C/c2ccc(OCc3ccccc3)cc2)C(=O)N=C2SC(CC(=O)N3CCOCC3)=NN12 the results were N-glyco inh -3, MITF act 35, Vif imaging -9, esBAF inh 42*, PfHsp90 set2 0 and Wnt bcat act 3.
Screening C[C@H](CO)N1C[C@H](C)[C@@H](CN(C)C)Oc2cc(C#CCC3CCCC3)ccc2S1(=O)=O returned esBAF inh -8.
`NS(=O)(=O)c1ccc2nc(NC(=O)Nc3ccccc3F)sc2c1` gave N-glyco inh -9, MITF act 68, Vif imaging 2, esBAF inh 12, PfHsp90 set2 -23 and Wnt bcat act 43*.
For CCC1CCc2sc(C(=O)NCC3CCCO3)cc2C1 (stereo not drawn) the results were N-glyco inh -4, MITF act 76, Vif imaging -10, esBAF inh 66*, PfHsp90 set2 -27 and Wnt bcat act 55*.
O=C(COc1ccc(Cl)cc1Br)NC(=O)NC1CCCC1 was read as N-glyco inh -1, MITF act 152*, Vif imaging -2, esBAF inh 72* and Wnt bcat act 54*.
`Cc1cc(C)n2nc(C(=O)Nc3nccs3)nc2n1` gave N-glyco inh -4, MITF act 59, esBAF inh 17 and PfHsp90 set2 4.
Screening Cc1ccc(C(=O)CSc2nn3c(=O)c(C(C)(C)C)nnc3s2)cc1 returned N-glyco inh inconclusive, MITF act 7, Vif imaging -1, esBAF inh -12 and PfHsp90 set2 23.
Screening Cn1c(CCN2CCN(c3ccc(F)cc3)CC2)nc2cc(NC(=O)c3ccco3)ccc21 returned N-glyco inh -7, MITF act -14, Vif imaging 4, esBAF inh 6, PfHsp90 set2 17 and Wnt bcat act -4.
